Drawing on PubChem BioAssay, this text covers composite z-score, z-score and composite Z-score for four molecules.

The test system of assay [1] is Human papillomavirus type 1a protein E7 (residues 44-93). Put plainly: small molecules binding HPV E7 44-93 – biochemical, small-molecule microarray, residues 44-93, 635 nm fluorescence, primary screen (AID 1108).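 Also: E7 fragment applied at 1 µg/mL in TBST for 1 h at 4 C; score combines spot fluorescence with its signal to noise ratio.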 The following applies: fluorescence 635 nm, higher = more signal.
Assay [2] is described as follows: hepatitis C replication reporter changes, two-sided – Huh7 cells, luciferase reporter, HCV replication inhibitor project, primary screen (AID 1109).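 Also: huh7 hepatoma cells harbouring a luciferase neomycin HCV replicon reporter; luciferase luminescence as measure of HCV replicon replication; test concentration not given here.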 The following applies: Huh7 HCV replicon luciferase reporter, 48 h; higher = more signal.
Assay [3] concerns the target Left-right determination factor 2 (Homo sapiens) (UniProt O00292). In words: small molecules binding LEFTY2 protein – biochemical, small-molecule microarray, 635 nm fluorescence scan, primary screen (AID 1110). To be noted: higher = more signal.
In assay [4] the target is Calmodulin-1 (Homo sapiens) (UniProt P0DP23). Put plainly: small molecules binding calmodulin-1 with EGTA – biochemical, small-molecule microarray, Cy5-labelled CALM1, profiling panel (AID 1111).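 Also: labelled calmodulin applied in Tris saline Tween buffer holding calcium plus EGTA and DTT.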 To be noted: Cy5-CALM1 binding fluorescence, higher = more signal.
The target is the same in assay [5]. In words: small molecules binding Ca-loaded calmodulin-1 – biochemical, small-molecule microarray, Cy5-labelled CALM1, plus calcium, artefact control for SMM control-protein annotation, profiling panel (AID 1112).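 Also: score merges spot fluorescence with signal to noise from triplicate slides.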 The following applies: Cy5-CALM1 binding fluorescence, higher = more signal.
Assay [6] in a line: probe aWnt5a binding to arrayed compounds – biochemical, biotinylated probe, 635/667 nm fluorescence, primary screen (AID 1113).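 Also: score merges 667 nm fluorescence intensity with signal-to-noise per printed feature.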 The following applies: small-molecule microarray, higher = more signal.
The nature of assay [7]: probe aShh binding to arrayed compounds – biochemical, biotinylated probe, 635/667 nm fluorescence, primary screen (AID 1114).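 Also: probe is biotin-labelled aShh protein from a stem cell growth factor screen; measures binding of labelled protein to compounds printed on the slide; score merges feature fluorescence at 667 nm with signal-to-noise.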 To be noted: small-molecule microarray, higher = more signal.
Assay [8] is described as follows: probe aNog binding to arrayed compounds – biochemical, biotinylated probe, 635/667 nm fluorescence, primary screen (AID 1115).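 Also: probe is biotinylated aNog protein used at 0.15 µg/mL for 1 h at 4 C; z-score combines 667 nm fluorescence of each spot with its signal to noise.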 The following applies: small-molecule microarray, higher = more signal.
The target in assay [9] is Torsin-1A-interacting protein 1 (Homo sapiens) (UniProt Q5JTV8). Put plainly: compound microarray binding of lysate hLAP1 – cell lysate, small-molecule microarray, COS7 lysate, 635/667 nm fluorescence, primary screen (AID 1116). To be noted: 635 nm fluorescence, higher = more signal.
For assay [10], the target named is Alpha-bungarotoxin (Bungarus multicinctus) (UniProt P60615). In words: compounds binding labelled alpha-BTX control protein – biochemical, small-molecule microarray, Alexa647 label, 635/667 nm fluorescence, artefact control for SMM control protein annotation, profiling panel (AID 1117). To be noted: alpha-BTX-A647 binding fluorescence, higher = more signal.
For the next assay, the target named is Albumin (Bos taurus) (UniProt P02769). In words: compounds binding labelled BSA control protein – biochemical, small-molecule microarray, Alexa647 label, 635/667 nm fluorescence, artefact control for SMM control protein annotation, profiling panel (AID 1118).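 Also: score merges 667 nm emission intensity and signal-to-noise per printed compound spot.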 The following applies: BSA-A647 binding, fluorescence 635 nm, higher = more signal.
A short description of assay [11]: probe aXIP binding to arrayed compounds – biochemical, NeuroSMM set, 635/667 nm fluorescence, primary screen (AID 1119).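 Also: probe is the protein aXip251-270 applied at 1 µg/mL to compound-printed slides; binding of probe to printed compounds measured as 667 nm fluorescence plus signal to noise.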 To be noted: small-molecule microarray, higher = more signal, called active from +8 up or from −8 down.
Assay [12] can be described thus: probe aNOTCH3 binding on compound microarray – biochemical, small-molecule microarray, 635/667 nm fluorescence, primary screen (AID 1120).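 Also: probe is a biotin-tagged antibody raised against NOTCH3 rather than NOTCH3 protein; score merges spot fluorescence near 667 nm with spot signal to noise.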 The following applies: higher = more signal.
Assay [13] in a line: probe aNOTCH2 binding on compound microarray – biochemical, small-molecule microarray, 635/667 nm fluorescence, primary screen (AID 1121).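 Also: score merges feature fluorescence read at 667 nm with its signal to noise.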 To be noted: higher = more signal.
Assay [14] addresses Carbonic anhydrase 2 (Homo sapiens) (UniProt P00918). Put plainly: compounds binding carbonic anhydrase 2 – biochemical, small-molecule microarray, Alexa647-labelled CAII, profiling panel (AID 1122). To be noted: CAII-A647 binding fluorescence, higher = more signal.
The nature of assay [15]: COS7 lysate on small-molecule microarray, probe aHis, 635 nm (AID 1123).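 Also: z-score combines 667nm fluorescence intensity with signal-to-noise per printed compound spot.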 To be noted: COS7 cell lysate, fluorescence, higher = more signal.
Assay [16] in a line: probe aLAP1 signal on lysate-treated microarray – cell lysate, small-molecule microarray, COS7 lysate, primary screen (AID 1124).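 Also: lysate comes from COS7 cells expressing LAP1 and is applied at 0.3 µg/mL; score merges spot fluorescence near 667 nm with signal-to-noise over triplicate slides.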 The following applies: probe aLAP1, fluorescence, higher = more signal.
The next assay concerns Sam68 (KHDRBS1). In words: compounds binding KHDRBS1 protein – biochemical, small-molecule microarray, 635 nm fluorescence, primary screen (AID 1125).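 Also: score merges 667 nm channel intensity with signal to noise over triplicate slides.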 The following applies: higher = more signal.
Assay [17] relates to Chordin-like protein 2 (CHRDL2). In words: compounds binding chordin-like 2 – biochemical, small-molecule microarray, 635 nm fluorescence, primary screen (AID 1126).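 Also: printed compound slides probed with Chrdl2 protein at 4 µg/mL for 1 h at 4 C; score merges 667 nm emission intensity with signal to noise over three replicate slides.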 To be noted: fluorescence 635 nm, higher = more signal.
Assay [18] addresses Concanavalin-A (Canavalia ensiformis) (UniProt P02866). In words: compounds binding concanavalin A lectin – biochemical, small-molecule microarray, Alexa647 label, 635 nm, artefact control for SMM control protein annotation, primary screen (AID 1127).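 Also: z combines 667 nm emission intensity with signal-to-noise across three replicate slides.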 To be noted: ConA-A647 binding fluorescence, higher = more signal.

Several values for one entry are separate records, joined by “and”; a condition that tells them apart may be missing. Equal entries are not always repeated. Activity calls are given as the source filed them.

Sequence of Concanavalin-A (Canavalia ensiformis) (P02866 whole entry, looked up): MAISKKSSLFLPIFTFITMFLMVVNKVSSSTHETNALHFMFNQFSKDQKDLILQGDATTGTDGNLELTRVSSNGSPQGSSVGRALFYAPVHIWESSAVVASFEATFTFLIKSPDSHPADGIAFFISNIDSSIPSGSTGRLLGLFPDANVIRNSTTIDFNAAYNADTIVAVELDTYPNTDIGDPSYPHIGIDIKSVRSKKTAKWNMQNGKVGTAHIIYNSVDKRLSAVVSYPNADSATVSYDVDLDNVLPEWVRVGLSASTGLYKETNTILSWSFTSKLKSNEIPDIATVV
Sequence of Alpha-bungarotoxin (Bungarus multicinctus) (P60615 whole entry, looked up): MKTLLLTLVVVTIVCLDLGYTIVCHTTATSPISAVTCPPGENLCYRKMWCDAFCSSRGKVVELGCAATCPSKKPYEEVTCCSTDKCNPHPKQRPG
Sequence of Torsin-1A-interacting protein 1 (Homo sapiens) (Q5JTV8 whole entry, looked up): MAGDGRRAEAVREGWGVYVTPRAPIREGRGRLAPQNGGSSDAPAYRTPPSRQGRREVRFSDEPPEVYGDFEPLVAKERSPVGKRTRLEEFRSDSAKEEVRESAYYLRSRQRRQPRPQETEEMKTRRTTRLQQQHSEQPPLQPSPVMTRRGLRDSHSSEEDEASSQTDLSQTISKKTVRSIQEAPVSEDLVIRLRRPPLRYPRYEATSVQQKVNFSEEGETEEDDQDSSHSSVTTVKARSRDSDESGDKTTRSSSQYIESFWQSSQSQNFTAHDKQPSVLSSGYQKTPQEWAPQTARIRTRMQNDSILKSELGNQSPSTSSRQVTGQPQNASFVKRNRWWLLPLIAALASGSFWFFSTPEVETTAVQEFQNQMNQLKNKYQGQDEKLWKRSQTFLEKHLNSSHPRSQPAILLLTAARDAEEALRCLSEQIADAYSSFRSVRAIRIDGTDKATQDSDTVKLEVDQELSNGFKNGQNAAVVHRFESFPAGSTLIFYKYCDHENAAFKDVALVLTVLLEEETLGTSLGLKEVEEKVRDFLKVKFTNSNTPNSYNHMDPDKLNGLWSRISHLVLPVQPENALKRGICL
Sequence of Albumin (Bos taurus) (P02769 whole entry, looked up): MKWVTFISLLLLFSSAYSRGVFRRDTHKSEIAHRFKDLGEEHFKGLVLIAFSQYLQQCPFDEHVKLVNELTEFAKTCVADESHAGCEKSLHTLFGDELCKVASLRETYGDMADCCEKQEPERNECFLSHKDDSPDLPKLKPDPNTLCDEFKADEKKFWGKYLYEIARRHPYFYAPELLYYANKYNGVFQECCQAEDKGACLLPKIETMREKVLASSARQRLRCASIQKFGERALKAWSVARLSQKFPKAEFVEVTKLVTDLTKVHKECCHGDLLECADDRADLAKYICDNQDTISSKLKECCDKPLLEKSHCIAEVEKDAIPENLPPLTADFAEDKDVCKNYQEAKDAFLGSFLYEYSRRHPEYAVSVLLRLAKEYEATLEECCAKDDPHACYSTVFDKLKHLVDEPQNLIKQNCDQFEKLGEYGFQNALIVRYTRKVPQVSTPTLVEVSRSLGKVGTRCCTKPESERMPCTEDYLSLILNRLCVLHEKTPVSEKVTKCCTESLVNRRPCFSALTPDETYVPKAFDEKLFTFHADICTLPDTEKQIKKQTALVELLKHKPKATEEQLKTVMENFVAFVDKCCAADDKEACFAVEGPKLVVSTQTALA
Sequence of Left-right determination factor 2 (Homo sapiens) (O00292 whole entry, looked up): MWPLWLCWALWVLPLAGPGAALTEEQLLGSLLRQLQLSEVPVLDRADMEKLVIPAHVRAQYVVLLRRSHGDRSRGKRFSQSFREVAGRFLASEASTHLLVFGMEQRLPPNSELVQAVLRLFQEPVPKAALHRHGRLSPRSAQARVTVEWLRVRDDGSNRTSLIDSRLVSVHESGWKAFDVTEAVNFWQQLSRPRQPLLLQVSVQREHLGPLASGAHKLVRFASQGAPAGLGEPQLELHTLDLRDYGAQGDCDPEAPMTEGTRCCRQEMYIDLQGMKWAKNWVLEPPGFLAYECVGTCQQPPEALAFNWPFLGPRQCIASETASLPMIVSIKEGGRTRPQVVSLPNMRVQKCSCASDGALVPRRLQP

`C[C@@H]1CN2[C@@H](CC[C@@H](C)[C@@H]2c2ccc(Br)cc2)C(=O)O1`: the composite z-score in [1] is -0.561 and -0.15; in assay [3], 0.57 and 0.0106; in [4], -0.235 and -0.676; in [5] it was -0.535 and 0.1; in assay [6] it was -0.148 and -0.206; in assay [7] it was -0.59 and -0.428. Besides, the composite z-score was 0.0014 and -0.287 in assay [8]; -0.0307 and -0.0763 in assay [9]; -0.209 and 0.0857 in [10]; -0.66 and 0.877 in the assay with Albumin (Bos taurus); 0.0357 and -0.0363 in assay [12]; -0.0515 and -0.221 in [13]. Also, the composite z-score in assay [14] is -0.366 and -0.303; in assay [15], -0.513 and 0.437; in assay [16], 0.39 and 0.146; in the assay with Sam68 (KHDRBS1), -1.57 and 0.0639; in assay [17], 0.261 and 0.559; in [18], -0.0782 and -0.252. Further, the z-score in [2] was -0.67 and 1.5. The composite Z-score in [11] is -0.139 (inactive) and 0.204 (inactive).
For `CCOC(=O)[C@H](Cc1ccccc1)NC(=O)CCC1CC(OC(=O)NCc2cccc3ccccc23)CC2(CCCC(COC(=O)NCCCN3CCCC3=O)O2)O1` (stereo not given in full), the composite z-score in assay [1] is 1.28; in assay [3], 0.752; in assay [4] it was 0.394; in assay [5] it was -0.267; in assay [6] it was -0.2; in [7] it was -0.279. Moreover, the composite z-score in assay [8] was -0.17; in assay [9], 0.403; in [10], 0.552; in the assay with Albumin (Bos taurus) it was -0.395; in [12], 0.0203; in assay [13], -0.101. Moreover, the composite z-score in assay [14] is 0.165; in [15], 1.14; in [16] it was -0.223; in the assay on Sam68 (KHDRBS1), 1.12; in assay [17], 0.5; in assay [18], 1.08. For the same molecule, the z-score in [2] is -0.963. Further, the composite Z-score in assay [11] was -0.365 (inactive).
In the case of `C=CCN(Cc1ccccc1)C(=O)C1N(c2c(Cl)cccc2CO)C(=O)C2C(C(=O)O)C3C=CC21O3` (stereo not given), the composite z-score in assay [1] was -2.6 and -0.99; in assay [3], -3.36 and -2.65; in assay [4] it was -0.998 and -0.846; in assay [5], 0.686 and 0.031; in assay [6], -0.215 and -0.291; in [7], -0.221 and -0.0866. Moreover, the composite z-score in [8] is -0.261 and -0.281; in [9], -0.74 and -0.831; in [10], -2.7 and -1.89; with Albumin (Bos taurus) it was -1.52 and -0.682; in [12], -0.425 and -0.352; in assay [13], -0.168 and -0.261. The composite z-score is -0.774 and 0.32 in [14]; -0.908 and -0.629 in assay [15]; -0.628 and -0.742 in [16]; -1.89 and -1.02 with Sam68 (KHDRBS1); -3.43 and -1.44 in [17]; -1.31 and -1.79 in assay [18]. In addition, in assay [2], the z-score was -0.431 and -0.961. For the same molecule, in assay [11], the composite Z-score was -0.874 (inactive) and -0.317 (inactive).
`C=C[C@@H](C)[C@@H](O)c1ccc(OCCO)cc1`: the composite z-score in assay [1] was -1.62 and -1.54; in assay [3] it was -2.93 and -2.01; in assay [4], -0.905 and -0.8; in assay [5], 0.129 and 0.206; in assay [6] it was -0.286 and -0.27; in assay [7] it was -0.221 and -0.17. For the same molecule, the composite z-score was -0.512 and -0.141 in assay [8]; -0.603 and 1.44 in assay [9]; -1.5 and -1.44 in assay [10]; -0.342 and 0.259 in the assay with Albumin (Bos taurus); -0.701 and -0.608 in [12]; -0.153 and -0.199 in assay [13]. Also, the composite z-score is 0.8 and 0.731 in [14]; -0.217 and -0.451 in assay [15]; -0.262 and -0.524 in assay [16]; -0.97 and -0.832 with Sam68 (KHDRBS1); -3.22 and -2.09 in assay [17]; -1.86 and -0.87 in assay [18]. Moreover, in assay [2], the z-score is -0.934 and -0.376. In [11], the composite Z-score is 0.142 (inactive) and -0.0636 (inactive).
